Results reported in PubChem BioAssay (Tox21).
“And” between values parts separate entries of the source, which are not always exact repeats. Identical values can stand only once. Inconclusive results are not listed. A call without a number means that no potency is given here. The source holds several records for some structures; these can differ, active in one and inactive in another. The source made the active and inactive calls. Unless noted, calls follow the shape of the dose curve; as a rule, active = well fitted curve in the direction sought with a large enough effect in the repeat runs; inconclusive = weak or mixed curves; inactive = no such curve, though single readings can be large; an effect the other way counts as inactive or inconclusive.

How the values were obtained:
[1] = qHTS assay to identify small molecule agonists of the vitamin D receptor (VDR) signaling pathway - cell viability counter screen (AID 743224); also: nearly all actives have a fitted effect of over 50% in size; also: potency is read from the fitted curve at half-maximal effect
Outline: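 Cells: VDR-bla, 2,000/well, settled 4 h. Treatment: compounds in DMSO, 16 h, 37C/5% CO2. Readout: CellTiter-Glo luminescence after 30 min RT.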

[2] = qHTS assay to identify small molecule agonists of the NFkB signaling pathway (AID 1159509; active = well fitted curve in the direction sought with a large enough effect in the signal ratio in the repeat runs, not every such curve was filed as active; the % refers to the signal ratio)
Outline: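 Agonist activity was read as beta-lactamase-driven FRET change (460 and 530 nm emission, 405 nm excitation) following 1.5 hr substrate loading at room temperature. Beforehand, ME-180 NFkB-bla reporter cells were treated with compounds for 5 hr at 37 C.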

[3] = qHTS assay to identify small molecule agonists of the endoplasmic reticulum stress response signaling pathway (AID 1159516; active = well fitted activation curve with a large enough effect in the signal ratio in the repeat runs, not every such curve was filed as active; the % refers to the signal ratio)
Outline: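 Cells are seeded at 1,500 per well and incubated overnight. Compounds in DMSO are added for 5 hr at 37 C, then beta-lactamase FRET substrate for 2 hr at room temperature, and fluorescence at 460 and 530 nm is measured.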

[4] = qHTS assay to identify small molecule agonists of the endoplasmic reticulum stress response signaling pathway - cell viability counter screen (AID 1159517; calls by dose curve; also: nearly all actives have a fitted effect of over 50% in size; also: potency is read from the fitted curve at half-maximal effect)
Outline: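 In parallel with the ESRE reporter read, cytotoxicity was scored by CellTiter-Glo luminescence (30 min, room temperature) on HeLa ESRE-bla cells dosed for 5 hr.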

[5] = qHTS assay to identify small molecule antagonists of the retinoid-related orphan receptor gamma (ROR-gamma) signaling pathway - cell viability counter screen (AID 1159520); also: nearly all actives have a fitted effect of over 50% in size; also: potency is read from the fitted curve at half-maximal effect
Outline: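 Tet-on ROR gamma CHO cells were given compounds for 2 hr, then doxycycline hyclate at 1 uM final, and incubated 16 hr at 37 C. Viability was measured as ATP content by CellTiter-Glo luminescence.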

[6] = molecular target: Nuclear receptor ROR-gamma (Homo sapiens) (UniProt P51449); experiment: qHTS assay to identify small molecule antagonists of the retinoid-related orphan receptor gamma (ROR-gamma) signaling pathway (AID 1159521; also: nearly all actives have a fitted effect of over 50% in size; also: potency is read from the fitted curve at half-maximal effect)
Outline: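 Luminescence readout (ONE-Glo, 30 min RT) after 16 h doxycycline induction; loss of signal scored as antagonism. CHO cells with TET-inducible RORγ and RORE-LUC reporter; compounds added 2 h before 1 uM final doxycycline.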

[7] = qHTS assay to identify small molecule agonists of the AP-1 signaling pathway - cell viability counter screen (AID 1159525; calls by dose curve; also: nearly all actives have a fitted effect of over 55% in size; also: potency is read from the fitted curve at half-maximal effect)
Outline: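 Same-well cytotoxicity counter screen of the Tox21 10K library in ME-180 cells. The readout is ATP-dependent luminescence after 5 h compound treatment. Data are normalised to DMSO and tetra n-octyl ammonium bromide controls.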

[8] = qHTS assay to identify small molecule agonists of the AP-1 signaling pathway (AID 1159526; calls by dose curve)
[9] = molecular target: Retinoic acid receptor RXR-alpha (Homo sapiens) (UniProt P19793); experiment: qHTS assay to identify small molecule agonists of the RXR signaling pathway (AID 1159527; calls by dose curve; also: nearly all actives have a fitted effect of over 35% in size)
Sequence of Retinoic acid receptor RXR-alpha (Homo sapiens) (P19793 whole entry, looked up): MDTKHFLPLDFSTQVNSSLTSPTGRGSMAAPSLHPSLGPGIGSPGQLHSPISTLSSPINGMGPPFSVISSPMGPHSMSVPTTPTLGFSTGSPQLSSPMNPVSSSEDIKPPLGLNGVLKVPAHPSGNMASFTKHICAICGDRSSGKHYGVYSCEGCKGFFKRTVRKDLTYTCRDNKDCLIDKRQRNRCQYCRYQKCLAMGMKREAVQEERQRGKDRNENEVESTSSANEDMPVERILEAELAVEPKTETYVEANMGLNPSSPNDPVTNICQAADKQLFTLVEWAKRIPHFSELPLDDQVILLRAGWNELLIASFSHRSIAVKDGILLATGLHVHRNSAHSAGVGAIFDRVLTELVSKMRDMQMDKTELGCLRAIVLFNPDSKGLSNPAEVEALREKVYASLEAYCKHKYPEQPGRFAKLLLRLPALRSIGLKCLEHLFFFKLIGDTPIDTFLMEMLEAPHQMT
Outline: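 Agonist mode; 9-cis retinoic acid positive control. HEK 293T UAS-bla reporter cells, 2% charcoal-stripped FBS, 16 hr compound exposure at 37 C/5% CO2. LiveBLAzer B/G FRET substrate 2 hr RT; ex 405, em 460/530 nm.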

[10] = qHTS assay to identify small molecule agonists of the RXR signaling pathway - cell viability counter screen (AID 1159529); also: nearly all actives have a fitted effect of over 50% in size; also: potency is read from the fitted curve at half-maximal effect
Outline: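 Luminescence from CellTiter-Glo (30 min, RT) measured viability in the same wells as the beta-lactamase reporter readout. Cells: GeneBLAzer RXR-alpha HEK 293T, 2% charcoal-stripped FBS. Compound exposure 16 hr, 37 C.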

[11] = qHTS assay to identify small molecule antagonists of the retinoid acid receptor (RAR) signaling pathway - cell viability counter screen (AID 1159551); also: nearly all actives have a fitted effect of over 35% in size; also: potency is read from the fitted curve at half-maximal effect
Outline: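 Cells (C3RL4) are plated, incubated overnight, dosed with compound in DMSO, then given retinol at 1 uM final. After 6 h at 37 C, CellTiter-Glo is added and luminescence read following 30 min at room temperature.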

[12] = qHTS assay to identify small molecule antagonists of the retinoic acid receptor (RAR) signaling pathway (AID 1159552; also: nearly all actives have a fitted effect of over 50% in size; also: potency is read from the fitted curve at half-maximal effect)
Outline: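 Luminescence from a RARE luciferase reporter in C3RL4 cells served as read-out. Cells received compounds together with 1 uM final retinol and incubated 6 hr at 37 C before detection reagent was added for 30 min at room temperature.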

[13] = qHTS assay to identify small molecule agonists of the retinoic acid receptor (RAR) signaling pathway (AID 1159553); conditions: C3RL4 RARE luciferase reporter, agonist, 6 h; activation: at 73.3 µM (top of the series)
Outline: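 Seed C3RL4 reporter cells at 1,000 per well and incubate overnight at 37 C. Add compounds in DMSO, incubate 6 hr. Add luciferase reagent, wait 30 min at room temperature, read luminescence.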

[14] = qHTS assay to identify small molecule antagonists of the vitamin D receptor (VDR) signaling pathway - cell viability counter screen (AID 743225); also: nearly all actives have a fitted effect of over 50% in size; also: potency is read from the fitted curve at half-maximal effect
Outline: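 Viability counter screen run in the same wells as the beta-lactamase reporter assay: HEK 293T VDR-UAS-bla cells, 16 h compound exposure at 37C with 3 nM (final) 1-alpha,25-dihydroxyvitamin D3. CellTiter-Glo luminescence, 30 min, room temperature.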

[15] = qHTS assay to identify small molecule agonists of the NFkB signaling pathway - cell viability counter screen (AID 1159515; calls by dose curve; also: nearly all actives have a fitted effect of over 55% in size)
Outline: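 Cells are seeded (2,000 NFkB-bla ME-180 per well), rested overnight, and dosed with DMSO-dissolved compounds for 5 hr at 37 C. Viability is then read by CellTiter-Glo luminescence after 30 min at room temperature.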

[16] = qHTS assay to identify small molecule antagonists of the estrogen related receptor (ERR) signaling pathway - cell viability counter screen (AID 1224818)
Outline: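 ERR cells, 2,000/well; 6 h settle at 37 C/5% CO2; compound pin transfer (DMSO); 17.5 h at 37 C; CellTiter-Fluor, 30 min, fluorescence read.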

[17] = qHTS assay to identify small molecule antagonists of the estrogen related receptor (ERR) signaling pathway (AID 1224819; also: nearly all actives have a fitted effect of over 50% in size)
Outline: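 qHTS in ERR cells, 2,000/well, 1536 format. Cpd (DMSO) added after 6 h settle, 18 h 37 C. One-Glo luminescence, 30 min RT.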

[18] = qHTS assay to identify small molecule agonists of the estrogen related receptor (ERR) signaling pathway (AID 1224820)
Outline: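 After 6 h plating (2,000 cells/well) and 18 h compound treatment at 37 C, ERR cells were lysed with One-Glo and luminescence read after 30 min at room temperature.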

[19] = test system: estrogen-related receptor alpha (ERRalpha) with PGC-1alpha coactivator, human; experiment: qHTS assay to identify small molecule antagonists of the estrogen related receptor signaling pathway with the pleiotropic PPARgamma coactivator (PGC) (AID 1224821; calls by dose curve)
Outline: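 Luminescence from One-Glo luciferase reagent (30 min, room temperature) measured after 18 h compound treatment at 37 °C. Cells carry the PGC/ERR reporter and were seeded 6 h prior to dosing.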

[20] = qHTS assay to identify small molecule antagonists of the estrogen related receptor signaling pathway with the pleiotropic PPARgamma coactivator (PGC) cell viability counter screen (AID 1224822;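 also: viability read after 17.5 h compound exposure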)
Outline: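 Multiplexed viability counter screen run in PGC/ERR cells treated with compounds for 17.5 h at 37 C; live-cell protease signal measured by CellTiter-Fluor fluorescence.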

Row | Compound | Potency [1] | Potency [2] | Potency [3] | Potency [4] | Potency [5] | Potency [6] | Potency [7] | Potency [8] | Potency [9] | Potency [10] | Potency [11] | Potency [12] | Potency [13] | Potency [14] | Potency [15] | outcome [16] | outcome [17] | outcome [18] | outcome [19] | outcome [20]
1 | Cc1cc(C)c(N)cc1C | inactive | inactive | inactive | inactive | inactive | inactive | inactive | inactive | inactive | inactive | inactive | inactive | inactive |  |  |  |  |  |  | 
2 | OCCN1CCN(CCCN2c3ccccc3Sc3ccc(Cl)cc32)CC1 | inactive | inactive |  |  |  |  |  |  |  | 16.9 µM (active) |  | 29.8 µM (active) |  | 23.9 µM (active) | inactive | inactive | inactive | inactive | inactive | inactive
3 | CCOC(=O)[C@H](CCc1ccccc1)N[C@@H](C)C(=O)N(CC(=O)O)C1Cc2ccccc2C1 | inactive | inactive | inactive | inactive | inactive | inactive | 19 µM (active) | inactive |  | 5.35 µM (active) | inactive |  |  | inactive |  |  |  |  |  | 
4 | O=[N+]([O-])c1ccc(O/N=C/c2cc(Br)c(O)c(Br)c2)c([N+](=O)[O-])c1 | inactive | inactive |  |  |  | 6.82 µM (active) | inactive |  |  |  | inactive |  |  |  | inactive |  |  |  |  | 
5 | CCC1CO1 (stereo not drawn) | inactive | inactive | inactive | inactive | inactive | inactive | inactive | inactive | inactive | inactive | inactive | inactive | inactive | inactive |  |  |  |  |  | 
6 | COc1ncnc(NS(=O)(=O)c2ccc(N)cc2)c1OC | inactive | inactive | inactive | inactive | inactive |  | inactive | inactive | inactive | inactive | inactive | inactive | inactive | inactive |  |  |  |  |  | 
7 | CCCCCCCCCI | inactive | inactive | inactive | inactive | inactive |  | inactive |  |  | inactive | inactive | inactive | inactive | inactive |  |  |  |  |  | 
8 | CC(C)(C)CC(=O)OCC(=O)[C@@]1(O)CC[C@H]2[C@@H]3CCC4=CC(=O)C=C[C@]4(C)[C@H]3[C@@H](O)C[C@@]21C | inactive | inactive | inactive | inactive | inactive | 26.6 µM (active) |  | inactive |  |  | inactive | 33.5 µM (active) | inactive | inactive |  |  |  |  |  | 
9 | O=c1[nH]ncc2ccccc12 | inactive | inactive | inactive | inactive | inactive |  | inactive | inactive |  | inactive | inactive | inactive |  | inactive |  |  |  |  |  | 
10 | C[C@]12CC[C@@H]3c4ccc(O)cc4CC[C@H]3[C@@H]1CC[C@@H]2OC(=O)CCC1CCCC1 | 43.6 µM (active) and inactive | inactive | inactive | inactive | 43.3 µM (active) | 30.6 µM (active) |  |  |  | 49 µM (active) and 26.8 µM (active) | inactive | 61.1 µM (active) and inactive |  | inactive |  |  |  |  |  | 
11 | CS(=O)(=O)c1ccc(-c2cn3ccccc3n2)cc1 | 29.8 µM (active) | inactive | inactive | 23.9 µM (active) |  | inactive |  |  |  |  | 11.9 µM (active) | inactive |  |  |  |  |  |  |  | 
